Assay results taken from PubChem BioAssay (EPA / NIEHS).
Several values for one entry are separate records, joined by “and”; a condition that tells them apart may be missing. Equal values may be shown once. Records with an inconclusive call do not appear. Some compounds were tested as several samples or in several runs, with calls that do not always agree. Activity calls are given as the source filed them. Rule for the calls, unless noted: active = hit-call score of the fitted dose curve at least 0.9, where 1 is the maximum; inactive = score below 0.9.

Assays:
[1] = molecular target: Glucocorticoid receptor (Homo sapiens) (UniProt P04150); assay: ATG_GR_TRANS: Attagene TRANS-FACTORIAL HepG2 Assay for human Glucocorticoid Receptor (GR) (AID 2282978; active = hit-call score of the fitted dose curve at least 0.9, where 1 is the maximum;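 note: activators score as hits since higher reporter transcript over DMSO is fitted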); details: HepG2 Attagene TRANS GR reporter, mRNA transcription
Glucocorticoid receptor (Homo sapiens), sequence (P04150 whole entry, looked up, the tested form may be a part): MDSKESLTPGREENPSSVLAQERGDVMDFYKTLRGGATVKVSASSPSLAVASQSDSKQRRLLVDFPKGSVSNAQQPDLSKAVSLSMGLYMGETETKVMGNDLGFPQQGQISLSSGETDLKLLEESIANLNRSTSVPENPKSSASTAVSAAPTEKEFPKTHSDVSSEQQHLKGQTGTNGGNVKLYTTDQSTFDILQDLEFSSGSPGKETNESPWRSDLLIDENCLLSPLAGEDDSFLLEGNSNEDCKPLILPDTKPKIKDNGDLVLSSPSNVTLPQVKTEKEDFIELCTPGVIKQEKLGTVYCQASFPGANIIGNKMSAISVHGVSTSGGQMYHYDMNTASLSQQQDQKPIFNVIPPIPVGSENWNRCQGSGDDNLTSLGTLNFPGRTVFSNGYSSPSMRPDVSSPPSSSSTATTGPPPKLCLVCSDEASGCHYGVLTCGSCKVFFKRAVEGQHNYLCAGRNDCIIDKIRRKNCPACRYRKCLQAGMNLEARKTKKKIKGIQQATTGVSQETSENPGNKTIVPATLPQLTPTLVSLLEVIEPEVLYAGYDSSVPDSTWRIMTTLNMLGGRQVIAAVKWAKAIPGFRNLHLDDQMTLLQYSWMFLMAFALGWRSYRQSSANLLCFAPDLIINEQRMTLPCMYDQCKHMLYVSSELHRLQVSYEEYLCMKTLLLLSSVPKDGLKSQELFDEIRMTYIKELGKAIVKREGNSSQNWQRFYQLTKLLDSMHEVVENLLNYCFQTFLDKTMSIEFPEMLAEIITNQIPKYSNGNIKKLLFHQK
Summary of the method: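 Reporter transcript levels, detected by fluorescence after RT-PCR and capillary electrophoresis, served as the endpoint. HepG2 cells bearing transfected GAL4-UAS reporters responsive to NR-GAL4 chimeras were incubated with compound 24 h; DMSO defined baseline.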

[2] = molecular target: Oxysterols receptor LXR-alpha (Homo sapiens) (UniProt Q13133); assay: ATG_LXRa_TRANS: Attagene TRANS-FACTORIAL HepG2 Assay for human Liver X Receptor alpha (LXRa) (AID 2282980; active = hit-call score of the fitted dose curve at least 0.9, where 1 is the maximum); details: HepG2 Attagene TRANS reporter, LXRa transactivation
Summary of the method: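 Transient HepG2 transfectants, 24 h dosing, RT-PCR/CE mRNA reporter quantitation; gain-of-signal vs DMSO.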

[3] = molecular target: Oxysterols receptor LXR-beta (Homo sapiens) (UniProt P55055); assay: ATG_LXRb_TRANS: Attagene TRANS-FACTORIAL HepG2 Assay for human Liver X Receptor beta (LXRb) (AID 2282981; active = hit-call score of the fitted dose curve at least 0.9, where 1 is the maximum); details: HepG2 Attagene TRANS GAL4-LXRb reporter, mRNA
Oxysterols receptor LXR-beta (Homo sapiens), sequence (P55055 whole entry, looked up, the tested form may be a part): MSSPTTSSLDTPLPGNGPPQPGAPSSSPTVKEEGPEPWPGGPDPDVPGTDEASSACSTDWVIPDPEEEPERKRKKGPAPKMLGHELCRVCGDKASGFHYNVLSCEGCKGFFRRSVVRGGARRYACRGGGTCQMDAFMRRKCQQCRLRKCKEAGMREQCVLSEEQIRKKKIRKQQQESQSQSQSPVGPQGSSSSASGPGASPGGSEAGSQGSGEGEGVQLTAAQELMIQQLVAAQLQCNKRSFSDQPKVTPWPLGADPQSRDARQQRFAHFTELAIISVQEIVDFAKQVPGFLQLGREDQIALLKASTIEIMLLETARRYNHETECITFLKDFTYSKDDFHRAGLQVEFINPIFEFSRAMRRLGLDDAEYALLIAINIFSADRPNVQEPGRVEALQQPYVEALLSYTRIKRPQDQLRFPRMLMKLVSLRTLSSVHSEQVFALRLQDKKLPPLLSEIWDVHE
Summary of the method: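 Measures induction of a Gal4-driven reporter transcript in HepG2 cells expressing an exogenous LXRb-Gal4 fusion. Cells are exposed to compound for 24 h before RNA isolation and RT-PCR with capillary electrophoresis detection.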

[4] = molecular target: Hepatocyte nuclear factor 4-alpha (Homo sapiens) (UniProt P41235); assay: ATG_HNF4a_TRANS: Attagene TRANS-FACTORIAL HepG2 Assay for human Hepatocyte Nuclear Factor 4 alpha (HNF4a) (AID 2282982; active = hit-call score of the fitted dose curve at least 0.9, where 1 is the maximum); details: HepG2 HNF4a transactivation reporter, mRNA readout
Hepatocyte nuclear factor 4-alpha (Homo sapiens), sequence (P41235 whole entry, looked up, the tested form may be a part): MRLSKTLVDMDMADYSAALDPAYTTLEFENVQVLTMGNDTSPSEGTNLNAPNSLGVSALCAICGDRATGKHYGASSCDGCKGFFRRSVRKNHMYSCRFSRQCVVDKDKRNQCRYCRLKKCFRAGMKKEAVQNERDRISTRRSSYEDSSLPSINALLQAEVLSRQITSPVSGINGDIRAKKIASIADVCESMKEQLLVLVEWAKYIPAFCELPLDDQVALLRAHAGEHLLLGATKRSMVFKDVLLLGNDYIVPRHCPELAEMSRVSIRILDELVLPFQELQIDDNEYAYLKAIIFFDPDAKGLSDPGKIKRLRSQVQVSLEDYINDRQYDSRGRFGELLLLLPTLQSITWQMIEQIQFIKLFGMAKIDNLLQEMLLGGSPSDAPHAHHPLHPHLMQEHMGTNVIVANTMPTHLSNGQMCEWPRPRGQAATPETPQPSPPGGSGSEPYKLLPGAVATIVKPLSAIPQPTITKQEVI
Summary of the method: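 In this trans-factorial format, a chimeric HNF4a-GAL4 fusion drives a GAL4-UAS reporter in transfected HepG2 liver cells. After 24 h treatment, reporter mRNA induction is measured by RT-PCR with capillary electrophoresis, relative to DMSO.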

[5] = ATG_M_06_TRANS: Attagene TRANS-FACTORIAL HepG2 Assay for M06 Transcription Factor (Internal Marker) (AID 2282983; active = hit-call score of the fitted dose curve at least 0.9, where 1 is the maximum); details: HepG2 Attagene TRANS M06 internal marker reporter
Summary of the method: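 Human liver HepG2 cells bearing transiently transfected chimeric NR-GAL4 reporter units were treated with chemicals for 24 h. Total RNA was reverse-transcribed, reporter sequences amplified and labelled, then quantified by capillary electrophoresis. Activity was fitted upward relative to DMSO.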

[6] = ATG_M_32_TRANS: Attagene TRANS-FACTORIAL HepG2 Assay for M32 Transcription Factor (Internal Marker) (AID 2282984; active = hit-call score of the fitted dose curve at least 0.9, where 1 is the maximum;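 note: transcript level of a background control reporter unit measured by RT-PCR and capillary electrophoresis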); details: HepG2 Attagene TRANS M32 internal marker reporter
Summary of the method: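 After 24 h dosing of transfected HepG2 cells, total RNA was reverse-transcribed, reporter sequences PCR-amplified, 6-FAM labelled by primer extension and HpaI-digested before capillary electrophoresis. Signal increase over DMSO was fitted.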

[7] = molecular target: Nuclear respiratory factor 1 (Homo sapiens) (UniProt Q16656); assay: ATG_NRF1_CIS: Attagene CIS-FACTORIAL HepG2 Assay for human Nuclear Respiratory Factor 1 (NRF1) Orphan Gene (AID 2282987); details: HepG2 NRF1 cis-element reporter, Attagene multiplex; actives raise or lower the signal
Nuclear respiratory factor 1 (Homo sapiens), sequence (Q16656 whole entry, looked up, the tested form may be a part): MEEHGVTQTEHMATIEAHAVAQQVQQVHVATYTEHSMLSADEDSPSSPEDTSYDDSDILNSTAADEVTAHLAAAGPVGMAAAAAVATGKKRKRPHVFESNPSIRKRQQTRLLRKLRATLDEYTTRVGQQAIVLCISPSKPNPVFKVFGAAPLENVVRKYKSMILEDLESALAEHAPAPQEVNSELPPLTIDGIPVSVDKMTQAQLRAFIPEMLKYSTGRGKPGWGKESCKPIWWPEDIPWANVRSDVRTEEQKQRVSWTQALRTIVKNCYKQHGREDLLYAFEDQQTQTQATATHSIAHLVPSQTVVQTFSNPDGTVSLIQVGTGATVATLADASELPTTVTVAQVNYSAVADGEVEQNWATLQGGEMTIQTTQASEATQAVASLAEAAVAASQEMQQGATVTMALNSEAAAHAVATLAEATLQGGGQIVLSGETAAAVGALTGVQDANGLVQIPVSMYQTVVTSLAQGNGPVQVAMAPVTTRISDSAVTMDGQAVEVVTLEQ
Summary of the method: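 Cells (HepG2, transient MRTU transfection) are exposed to compound for 24 h, then RNA isolated and reporter mRNA amplified and fluorescently labelled. Fragments are separated by capillary electrophoresis; signal change is fitted bidirectionally relative to DMSO.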

[8] = molecular target: Myc proto-oncogene protein (Homo sapiens) (UniProt P01106); assay: ATG_Myc_CIS: Attagene CIS-FACTORIAL HepG2 Assay for human Myelocytomatosis (Myc) Proto-Oncogene Transcription Factor (AID 2282990); details: HepG2, Attagene cis-reporter transcription factor activity; actives raise or lower the signal
Myc proto-oncogene protein (Homo sapiens), sequence (P01106 whole entry, looked up): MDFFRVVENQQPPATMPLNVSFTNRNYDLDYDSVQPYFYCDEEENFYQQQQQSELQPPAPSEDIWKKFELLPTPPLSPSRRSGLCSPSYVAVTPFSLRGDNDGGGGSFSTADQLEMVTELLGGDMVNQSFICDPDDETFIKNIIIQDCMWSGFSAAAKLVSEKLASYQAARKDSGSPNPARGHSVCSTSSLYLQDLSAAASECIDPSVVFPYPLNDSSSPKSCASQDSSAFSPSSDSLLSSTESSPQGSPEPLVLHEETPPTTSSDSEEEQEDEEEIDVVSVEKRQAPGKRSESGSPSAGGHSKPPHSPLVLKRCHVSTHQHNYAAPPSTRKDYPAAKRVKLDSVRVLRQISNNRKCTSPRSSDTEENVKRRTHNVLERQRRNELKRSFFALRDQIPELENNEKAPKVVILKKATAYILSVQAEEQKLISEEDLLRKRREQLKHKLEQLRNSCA
Summary of the method: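 HepG2 cells transiently transfected with multiple cis-promoter-driven reporter transcription units, so endogenous TF activity is read. After 24 h compound exposure, reporter mRNA was quantified by RT-PCR, 6-FAM labelling, HpaI digestion and capillary electrophoresis; bidirectional fit versus DMSO.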

[9] = ATG_NF_kB_CIS: Attagene CIS-FACTORIAL HepG2 Assay for human Nuclear Factor Kappa B (NF-kB) (AID 2282991); details: HepG2 Attagene cis-factorial NF-kB reporter mRNA; actives raise or lower the signal
Summary of the method: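 Measures mRNA induction of an NF-kB-responsive cis-element reporter in HepG2 cells transfected with multiple reporter units, sampled 24 h post-dosing; quantified by fluorescence after RT-PCR and capillary electrophoresis, fitted for activation or inhibition against DMSO.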

[10] = ATG_NRF2_ARE_CIS: Attagene CIS-FACTORIAL HepG2 Assay for human Nuclear Factor Erythroid 2 Related Factor 2 (NFR2) response to Antioxidant Response Elements (ARE) (AID 2282992); details: HepG2 Attagene ARE/NRF2 reporter, transcription factor activity; actives raise or lower the signal;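 for AC50: reporter mRNA level measured by RT-PCR and capillary electrophoresis fluorescence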
Summary of the method: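 Readout: reporter mRNA quantified by RT-PCR plus FAM-labelled primer extension, HpaI digestion and capillary electrophoresis, 24 h after dosing transfected HepG2 cells. Gain or loss of signal is fitted bidirectionally against DMSO baseline.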

[11] = ATG_Oct_MLP_CIS: Attagene CIS-FACTORIAL HepG2 Assay for human Octamer-Binding Transcription Factor (Oct) (AID 2282993); details: HepG2 Attagene cis-factorial Oct reporter, mRNA; actives raise or lower the signal
Summary of the method: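 HepG2, transient MRTU transfection, cis promoter elements; 24 h dosing; RT-PCR/CE fluorescence read-out of reporter mRNA; fit both directions vs DMSO.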

[12] = molecular target: Cellular tumor antigen p53 (Homo sapiens) (UniProt P04637); assay: ATG_p53_CIS: Attagene CIS-FACTORIAL HepG2 Assay for human p53 Transcription Factor (AID 2282994); details: HepG2 p53 cis-element reporter, Attagene mRNA; actives raise or lower the signal
Cellular tumor antigen p53 (Homo sapiens), sequence (P04637 whole entry, looked up): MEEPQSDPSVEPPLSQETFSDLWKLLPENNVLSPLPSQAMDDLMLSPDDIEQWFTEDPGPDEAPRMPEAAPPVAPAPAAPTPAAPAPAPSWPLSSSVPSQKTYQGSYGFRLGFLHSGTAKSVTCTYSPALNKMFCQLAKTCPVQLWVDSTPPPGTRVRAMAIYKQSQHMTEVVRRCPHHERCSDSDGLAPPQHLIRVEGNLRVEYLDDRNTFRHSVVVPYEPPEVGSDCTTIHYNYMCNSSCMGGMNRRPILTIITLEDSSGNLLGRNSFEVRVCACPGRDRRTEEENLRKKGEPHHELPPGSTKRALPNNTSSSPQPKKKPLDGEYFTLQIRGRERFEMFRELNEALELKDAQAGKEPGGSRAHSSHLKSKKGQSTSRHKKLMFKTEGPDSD
Summary of the method: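 Read-out: reporter mRNA by RT-PCR plus capillary electrophoresis with fluorescence detection. Human HepG2 liver cells carried transfected multi-reporter cis-element constructs, dosed 24 h. Gain or loss of signal fitted bidirectionally against DMSO control.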

[13] = BSK_3C_TissueFactor: BioMAP Diversity Plus: 3C Assay for Tissue Factor Biomarker Activity (AID 2282997); details: BioMAP 3C HUVEC, tissue factor biomarker readout; actives raise or lower the signal
Summary of the method: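 Cells used were primary human umbilical vein endothelial cells. They were dosed with chemical, and after 24 h Tissue Factor was quantified by ELISA. Curves were fitted bidirectionally with DMSO as baseline.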

[14] = BSK_3C_uPAR: BioMAP Diversity Plus: 3C Assay for Urokinase-type plasminogen activator receptor (uPAR) Biomarker Activity (AID 2282998); details: BioMAP 3C HUVEC, uPAR biomarker ELISA; actives raise or lower the signal
Summary of the method: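 A multiplexed primary-cell system built on human umbilical vein endothelium was used, with chemical present for 24 h before reading. Cell-surface uPAR was detected by ELISA; signal change in either direction counted against DMSO.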

[15] = BSK_3C_VCAM1: BioMAP Diversity Plus: 3C Assay for Vascular cell adhesion molecule 1 (VCAM1) Biomarker Activity (AID 2282999); details: BioMAP 3C HUVEC, VCAM1 ELISA, cytokine-stimulated; actives raise or lower the signal
Summary of the method: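 Vascular primary endothelium (human umbilical vein) was exposed to chemicals and assayed 24 h later. VCAM-1 levels came from ELISA, with DMSO serving as baseline for bidirectional fitting.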

[16] = BSK_4H_Eotaxin3: BioMAP Diversity Plus: 4H Assay for Eotaxin 3 Biomarker Activity (AID 2283000); details: primary human endothelial cells (HUVEC); actives raise or lower the signal
Summary of the method: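 Endothelial primary cells (human umbilical vein) exposed to compound for 24 h. ELISA detection of Eotaxin-3.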

[17] = molecular target: Nuclear receptor subfamily 4 group A member 2 (Homo sapiens) (UniProt P43354); assay: ATG_NURR1_TRANS: Attagene TRANS-FACTORIAL HepG2 Assay for human Nuclear Receptor Related Protein 1 (NURR1) (AID 2282985; active = hit-call score of the fitted dose curve at least 0.9, where 1 is the maximum); details: HepG2 Attagene TRANS reporter, mRNA readout
Nuclear receptor subfamily 4 group A member 2 (Homo sapiens), sequence (P43354 whole entry, looked up, the tested form may be a part): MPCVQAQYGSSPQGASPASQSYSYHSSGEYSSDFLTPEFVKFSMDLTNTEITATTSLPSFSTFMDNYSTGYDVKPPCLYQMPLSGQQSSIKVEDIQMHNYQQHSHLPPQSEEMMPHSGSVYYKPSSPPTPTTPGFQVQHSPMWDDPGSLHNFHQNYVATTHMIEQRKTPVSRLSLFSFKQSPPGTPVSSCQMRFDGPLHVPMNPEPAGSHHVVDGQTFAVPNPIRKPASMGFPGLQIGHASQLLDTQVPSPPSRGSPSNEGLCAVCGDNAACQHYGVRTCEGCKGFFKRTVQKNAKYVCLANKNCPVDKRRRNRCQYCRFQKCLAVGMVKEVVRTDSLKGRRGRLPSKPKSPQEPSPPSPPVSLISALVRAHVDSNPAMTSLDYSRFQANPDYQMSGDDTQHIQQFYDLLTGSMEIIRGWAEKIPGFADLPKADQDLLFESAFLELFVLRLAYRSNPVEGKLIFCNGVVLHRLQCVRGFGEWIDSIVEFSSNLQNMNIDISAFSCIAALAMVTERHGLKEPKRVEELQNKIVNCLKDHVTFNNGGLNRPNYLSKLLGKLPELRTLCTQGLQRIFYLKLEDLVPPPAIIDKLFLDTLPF
Summary of the method: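 Chimeric NR-Gal4 fusion activity measured in HepG2 after 24 h treatment. Reporter transcripts detected by RT-PCR and capillary electrophoresis fluorescence; positive-direction curve fitting against DMSO.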

[18] = molecular target: Transcriptional activator Myb (Homo sapiens) (UniProt P10242); assay: ATG_Myb_CIS: Attagene CIS-FACTORIAL HepG2 Assay for human Myeloblastosis (Myb) Proto-Oncogene Transcription Factor (AID 2282986); details: HepG2 Attagene CIS-FACTORIAL Myb reporter transcription; actives raise or lower the signal
Transcriptional activator Myb (Homo sapiens), sequence (P10242 whole entry, looked up): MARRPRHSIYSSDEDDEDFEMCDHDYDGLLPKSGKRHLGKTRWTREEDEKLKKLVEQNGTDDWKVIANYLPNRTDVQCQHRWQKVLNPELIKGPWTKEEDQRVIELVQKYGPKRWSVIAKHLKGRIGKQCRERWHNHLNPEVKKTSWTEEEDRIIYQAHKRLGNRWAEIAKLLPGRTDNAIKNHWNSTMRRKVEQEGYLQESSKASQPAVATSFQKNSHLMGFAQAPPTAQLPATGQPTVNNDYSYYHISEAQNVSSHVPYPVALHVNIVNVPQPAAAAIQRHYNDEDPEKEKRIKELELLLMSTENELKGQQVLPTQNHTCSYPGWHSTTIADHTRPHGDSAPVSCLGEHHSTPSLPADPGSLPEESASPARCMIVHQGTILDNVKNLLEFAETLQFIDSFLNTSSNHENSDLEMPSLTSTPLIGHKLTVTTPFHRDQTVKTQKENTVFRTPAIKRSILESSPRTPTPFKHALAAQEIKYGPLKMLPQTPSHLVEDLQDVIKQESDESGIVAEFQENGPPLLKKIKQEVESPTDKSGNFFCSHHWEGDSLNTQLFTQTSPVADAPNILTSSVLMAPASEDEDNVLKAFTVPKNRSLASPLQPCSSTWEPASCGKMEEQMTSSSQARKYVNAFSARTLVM
Summary of the method: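 Transiently transfected HepG2 cells, treated 24 h. Reporter mRNA quantified by RT-PCR/capillary electrophoresis; bidirectional fit relative to DMSO.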

[19] = ATG_NFI_CIS: Attagene CIS-FACTORIAL HepG2 Assay for human Nuclear Factor I (NFI) (AID 2282989); details: HepG2 cis-regulatory reporter, NFI response element transcription; actives raise or lower the signal
Summary of the method: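 Cells: human liver HepG2, transiently transfected with promoter-regulated reporter transcription units. Exposure 24 h. Detection: fluorescent RT-PCR products separated by capillary electrophoresis, normalised to DMSO negative control.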

[20] = molecular target: Bile acid receptor (Homo sapiens) (UniProt Q96RI1); assay: ATG_FXR_TRANS: Attagene TRANS-FACTORIAL HepG2 Assay for Farnesoid X Receptor (FXR) (AID 2282979; active = hit-call score of the fitted dose curve at least 0.9, where 1 is the maximum;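 note: hits raise reporter mRNA above DMSO so AC50 marks FXR activation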); details: HepG2 Attagene TRANS FXR-GAL4 reporter transcription
Bile acid receptor (Homo sapiens), sequence (Q96RI1 whole entry, looked up, the tested form may be a part): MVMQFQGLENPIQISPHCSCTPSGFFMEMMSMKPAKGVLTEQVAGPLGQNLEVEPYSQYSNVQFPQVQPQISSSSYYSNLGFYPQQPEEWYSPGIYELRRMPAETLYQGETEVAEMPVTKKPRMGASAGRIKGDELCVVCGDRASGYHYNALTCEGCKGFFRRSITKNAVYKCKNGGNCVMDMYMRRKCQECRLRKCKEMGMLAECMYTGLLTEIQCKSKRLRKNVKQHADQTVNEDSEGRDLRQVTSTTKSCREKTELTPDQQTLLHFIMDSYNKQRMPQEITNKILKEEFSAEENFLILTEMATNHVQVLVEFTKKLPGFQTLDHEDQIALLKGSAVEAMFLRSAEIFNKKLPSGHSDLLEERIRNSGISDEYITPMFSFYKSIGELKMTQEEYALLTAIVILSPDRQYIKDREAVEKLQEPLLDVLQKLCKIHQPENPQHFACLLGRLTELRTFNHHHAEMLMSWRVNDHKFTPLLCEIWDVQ
Summary of the method: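 Chimeric FXR-GAL4 activity in transiently transfected human HepG2 liver cells is scored as induction of reporter mRNA after 24 h of dosing. Detection uses RT-PCR with fluorescent labelling and capillary electrophoresis, with DMSO serving as baseline.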

Measured: AC50

Oc1ccc2ccccc2c1
inactive: [1] | [2] | [3] | [4] | [5] | [6] | [7] | [8] | [9] | [11] | [12] | [13] | [14] | [15]
active: [10] 15.5 µM and 5.76 µM | [12] 180 µM | [16] 15.7 µM

Cc1ccc2oc(CN(Cc3ccccc3)C(=O)Nc3c(F)cc(F)cc3F)c(-c3ccc(Cl)cc3)c2c1
active: [14] 10.8 µM
not listed: [11] | [19] | [20]
inactive: all other assays above

CC(C)(O)c1ccc(CNC(=O)c2cccnc2Oc2ccc3nonc3c2)cc1
active: [1] 48.6 µM
not listed: [2] | [4] | [11] | [18] | [20]
inactive: all other assays above

CC(O)CC(C)(C)O (configuration not stated)
not listed: [3] | [19] | [20]
inactive: all other assays above

O=C1CCC(C2CCCCC2)CC1
active: [8] 187 µM | [10] 100 µM [middle of 4 runs] | [12] 166 µM
inactive: [1] | [20] | [2] | [3] | [5] | [6] | [17] | [7] | [19] | [8] | [9] | [12] | [13] | [14] | [15] | [16]

COc1ccc2cc(S(=O)(=O)N[C@H](CC(=O)N[C@H](Cc3ccc(CN4[C@H](C)CCC[C@@H]4C)cc3)C(=O)N(C)C(C)C)c3ccc4c(c3)OCO4)ccc2c1
active: [10] 11 µM | [12] 11 µM | [13] 5.1 µM | [14] 19.1 µM | [15] 16.4 µM | [16] 11.3 µM
not listed: [5] | [6] | [11] | [18] | [20]
inactive: all other assays above

Cc1occc1C(=O)Nc1ccc(C(=O)N2CCC(F)(F)/C(=C\C(=O)N3CCC(N4CCCCC4)CC3)c3ccccc32)cc1
active: [8] 58.3 µM | [9] 18.5 µM | [10] 22 µM | [11] 49.6 µM
not listed: [17] | [18] | [19] | [20]
inactive: all other assays above

CCCCCCCCOC(=O)c1cc(O)c(O)c(O)c1
active: [2] 52.2 µM | [17] 24.2 µM | [10] 5.96 µM | [13] 20 µM | [14] 36.3 µM | [15] 32.5 µM | [16] 17.3 µM
not listed: [19] | [20]
inactive: all other assays above

CCCCCCCCCC(=O)O
active: [17] 104 µM | [9] 104 µM
inactive: [1] | [4] | [5] | [6] | [17] | [7] | [19] | [8] | [9] | [10] | [12] | [13] | [14] | [15] | [16]

Cc1oc2c(NC(=O)c3c(Cl)cccc3Cl)cccc2c1C(C)(C)O
active: [12] 25.6 µM | [13] 4.29 µM | [14] 25.7 µM | [16] 7.04 µM
not listed: [3] | [4] | [5] | [9] | [20]
inactive: all other assays above

O=C(OCCCCCCOC(=O)c1ccccc1)c1ccccc1
not listed: [3] | [6] | [11] | [18] | [19] | [20]
inactive: all other assays above

Cc1cn([C@H]2C[C@H](N=[N+]=[N-])[C@@H](CO)O2)c(=O)[nH]c1=O
not listed: [2] | [11] | [17] | [20]
inactive: all other assays above
